Results: PubChem BioAssay
The source made the active and inactive calls.

Key:
[1] = system: Plasmodium falciparum Sir2 (PF13_0152, Sir2A); test: pfSir2 binders on small-molecule microarrays, primary screen, biochemical, small-molecule microarray, 635 nm fluorescence (AID 1098); conditions: small-molecule microarray binding, fluorescence 635 nm; higher = more signal;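 note: score merges spot fluorescence intensity with its signal-to-noise ratio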
[2] = small-molecule microarray binders of probe aDKK1, primary screen, biochemical, biotinylated probe, 635/667 nm fluorescence (AID 1099); conditions: higher = more signal;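 note: score merges 667nm spot fluorescence with signal to noise across triplicate slides; reference of the scale not given here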
[3] = small-molecule microarray binders of probe aCHRDL2, primary screen, biochemical, biotinylated probe, 635/667 nm fluorescence (AID 1100); conditions: higher = more signal
[4] = splicing luciferase reporter signal modulators, primary screen, spliceosome inhibition project, cell-based, HEK293, splice +/- reporter (AID 1101); conditions: luminescence, 24 h, higher = more signal, called active from +8 up or from −8 down;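 note: HEK293 cells carrying a splicing-competent luciferase reporter gene; test concentration not given here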
[5] = target: Fibroblast growth factor 10 (Homo sapiens) (UniProt O15520); test: FGF10 binders on small-molecule microarrays, primary screen, biochemical, small-molecule microarray, 635 nm fluorescence (AID 1102); conditions: FGF10 binding, fluorescence 635 nm, higher = more signal
[6] = system: glycogen synthase kinase-3 (GSK3A per assay name; protocol says GSK3B); test: GSK3 binders on small-molecule microarrays, primary screen, biochemical, small-molecule microarray, 635 nm fluorescence, GSK3A (AID 1103); conditions: small-molecule microarray binding, fluorescence 635 nm; higher = more signal; note: the record names both GSK3A and GSK3B
[7] = target: Epidermal growth factor receptor (Homo sapiens) (UniProt P00533); test: EGFR binders on small-molecule microarrays, primary screen, biochemical, small-molecule microarray, 635 nm fluorescence (AID 1104); conditions: EGFR binding, higher = more signal;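 note: score merges 667 nm emission intensity with spot signal to noise over triplicate slides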
[8] = target: Follistatin-related protein 3 (Homo sapiens) (UniProt O95633); test: FSTL3 binders on small-molecule microarrays, primary screen, biochemical, small-molecule microarray, 635 nm fluorescence (AID 1105); conditions: FSTL3 binding, higher = more signal;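 note: score merges emission near 667 nm and signal to noise per printed spot across three slides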
[9] = target: Dickkopf-related protein 1 (Homo sapiens) (UniProt O94907); test: DKK1 binders on small-molecule microarrays, primary screen, biochemical, small-molecule microarray, 635 nm fluorescence scan (AID 1106); conditions: DKK1 binding, higher = more signal;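 note: score merges emission near 667 nm with signal to noise over three replicate slides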
[10] = system: Inhibin beta A chain (activin A); test: INHBA (activin A) binders on microarrays, primary screen, biochemical, small-molecule microarray, 635 nm fluorescence scan (AID 1107); conditions: small-molecule microarray binding, higher = more signal;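 note: mouse activin A protein probed at 4.33 µg/mL on printed slides; score merges bound-protein fluorescence near 667 nm with spot signal-to-noise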

Sequence of Dickkopf-related protein 1 (Homo sapiens) (O94907 whole entry, looked up): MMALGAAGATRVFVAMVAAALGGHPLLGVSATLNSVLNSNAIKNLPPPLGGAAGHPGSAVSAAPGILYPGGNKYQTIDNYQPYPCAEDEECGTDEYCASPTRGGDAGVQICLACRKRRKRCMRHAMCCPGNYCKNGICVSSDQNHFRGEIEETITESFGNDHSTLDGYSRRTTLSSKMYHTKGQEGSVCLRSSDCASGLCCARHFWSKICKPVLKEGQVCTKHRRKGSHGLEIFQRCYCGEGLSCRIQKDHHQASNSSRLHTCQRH
Sequence of Epidermal growth factor receptor (Homo sapiens) (P00533 whole entry, looked up): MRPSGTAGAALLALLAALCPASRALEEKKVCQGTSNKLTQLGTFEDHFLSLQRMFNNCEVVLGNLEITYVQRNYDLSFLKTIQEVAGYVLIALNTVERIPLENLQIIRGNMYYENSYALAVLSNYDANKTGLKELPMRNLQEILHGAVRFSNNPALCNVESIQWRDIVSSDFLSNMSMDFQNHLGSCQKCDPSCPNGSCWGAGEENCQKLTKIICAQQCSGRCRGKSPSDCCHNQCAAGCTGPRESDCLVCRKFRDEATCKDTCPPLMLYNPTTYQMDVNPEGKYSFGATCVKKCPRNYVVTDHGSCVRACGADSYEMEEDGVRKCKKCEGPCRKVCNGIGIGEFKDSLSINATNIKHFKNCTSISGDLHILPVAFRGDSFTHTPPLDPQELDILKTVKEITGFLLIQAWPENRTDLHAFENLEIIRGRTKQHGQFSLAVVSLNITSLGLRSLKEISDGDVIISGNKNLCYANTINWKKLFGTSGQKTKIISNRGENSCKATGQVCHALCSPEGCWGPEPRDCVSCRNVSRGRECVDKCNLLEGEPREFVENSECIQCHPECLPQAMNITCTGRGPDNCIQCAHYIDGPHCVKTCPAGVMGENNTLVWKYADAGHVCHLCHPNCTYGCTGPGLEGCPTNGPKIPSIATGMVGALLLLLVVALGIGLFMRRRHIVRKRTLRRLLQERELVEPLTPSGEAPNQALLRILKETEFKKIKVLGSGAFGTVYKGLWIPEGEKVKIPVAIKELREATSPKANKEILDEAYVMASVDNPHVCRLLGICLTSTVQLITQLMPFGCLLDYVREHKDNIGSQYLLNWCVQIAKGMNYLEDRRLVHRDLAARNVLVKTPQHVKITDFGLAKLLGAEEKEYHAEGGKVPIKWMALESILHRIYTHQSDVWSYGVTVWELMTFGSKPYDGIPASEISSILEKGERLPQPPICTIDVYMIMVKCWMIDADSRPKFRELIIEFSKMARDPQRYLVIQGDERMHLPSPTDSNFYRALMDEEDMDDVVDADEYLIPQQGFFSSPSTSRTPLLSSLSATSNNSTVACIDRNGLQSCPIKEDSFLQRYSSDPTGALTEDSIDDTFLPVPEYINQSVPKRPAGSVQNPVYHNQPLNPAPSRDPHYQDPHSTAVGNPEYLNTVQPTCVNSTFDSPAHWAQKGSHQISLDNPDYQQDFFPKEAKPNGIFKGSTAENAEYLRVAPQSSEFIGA
Sequence of Fibroblast growth factor 10 (Homo sapiens) (O15520 whole entry, looked up): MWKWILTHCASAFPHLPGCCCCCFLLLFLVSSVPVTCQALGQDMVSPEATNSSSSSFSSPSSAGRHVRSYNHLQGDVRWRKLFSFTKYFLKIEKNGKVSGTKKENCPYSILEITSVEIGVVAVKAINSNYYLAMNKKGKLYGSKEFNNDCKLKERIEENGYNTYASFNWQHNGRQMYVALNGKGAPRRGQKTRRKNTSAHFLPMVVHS
Sequence of Follistatin-related protein 3 (Homo sapiens) (O95633 whole entry, looked up): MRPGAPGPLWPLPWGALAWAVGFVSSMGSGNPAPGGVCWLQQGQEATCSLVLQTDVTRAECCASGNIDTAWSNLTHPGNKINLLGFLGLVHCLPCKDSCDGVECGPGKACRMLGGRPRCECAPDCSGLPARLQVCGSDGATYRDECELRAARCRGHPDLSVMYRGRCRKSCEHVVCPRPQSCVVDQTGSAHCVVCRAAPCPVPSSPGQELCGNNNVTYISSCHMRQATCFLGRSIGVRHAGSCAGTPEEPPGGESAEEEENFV

Compound | composite z-score [1] | composite z-score [2] | composite z-score [3] | z-score [4] | composite z-score [5] | composite z-score [6] | composite z-score [7] | composite z-score [8] | composite z-score [9] | composite z-score [10]
C=CCC(OC(C)=O)[C@@H]1[C@@H](N(Cc2cc3ccccc3o2)C(=O)c2ccc(C)cc2)c2cc(OCCCO)ccc2N1C(=O)c1ccc(-c2ccccc2)cc1 (stereo not given in full) | -0.433 | -0.228 | 0.118 | -3.23 (inactive) | 0.161 | -0.291 | 0.0009 | 0.363 | 0.111 | 1.32
[N-]=[N+]=NCc1ccccc1C[C@]1(C(=O)NCc2ccccc2)COC(c2ccc(OCCCO)cc2)=N1 | 0.518 | -0.109 | 0.681 | -0.426 (inactive) | 0.447 | 0.431 | 0.0245 | -0.109 | -0.874 | 0.743
CC(C)NC(=O)[C@@H]1c2ccccc2C(=O)N(C2CCCCC2)[C@H]1c1ccc(CO)cc1 | 0.576 | 0.678 | 0.919 | 0.0672 (inactive) | 0.902 | 0.889 | 0.101 | 0.28 | -0.161 | 0.445
CCCNC(=O)[C@@]1(C)c2ccccc2C(=O)N(Cc2cc(C(F)(F)F)cc(C(F)(F)F)c2)[C@H]1c1ccc(CO)cc1 | 0.0609 | 0.21 | 0.608 | -0.542 (inactive) | -0.0617 | -0.196 | -0.708 | -0.808 | -0.408 | -0.605
COC(=O)[C@@]1(Cc2ccc(F)cc2)[C@H]2c3cc(C(=O)N(C)C)n(CCCNc4ccc(C(F)(F)F)cc4Cl)c3C[C@H]2CN1C(=O)c1ccccc1 | 1.08 | 1.4 | 1.38 | -1.75 (inactive) | 0.808 | 1.29 | -0.19 | 1.2 | -0.667 | -0.0131
[N-]=[N+]=NCc1ccccc1[C@H]1OC(c2ccc(OCCCO)cc2)=N[C@@]1(Cc1ccccc1)C(=O)O | 0.208 | 0.213 | 0.884 | -1.01 (inactive) | 0.621 | 0.51 | 0.0378 | 0.47 | -0.213 | 1.25
CCOC(=O)C1=CC[C@@H](c2cccc(Cl)c2)N(S(=O)(=O)c2ccc(C)cc2)[C@H]1c1ccc(C#N)cc1 | 1.06 | 0.855 | 0.252 | -0.201 (inactive) | 0.841 | 1.32 | 0.36 | 1.41 | 0.49 | 0.582
CN(C)CCCC[C@@H]1NC(=O)[C@@H]2C[C@H](C(=O)NCCCCCCN)[C@H](c3ccc(O)cc3)N2C1=O | 0.812 | 1.46 | 0.848 | -0.0228 (inactive) | 0.987 | 1 | 0.734 | 0.849 | 1.05 | 1.41
CCCC[C@H]1OB(O)C[C@H]2C1=C(C)Cn1c(=O)n(-c3ccccc3)c(=O)n12 | 0.161 | -0.291 | -0.67 | -0.293 (inactive) | 0.49 | 0.37 | 0.512 | 0.662 | 0.779 | 0.255
O=C1C2C=CC(C(O)c3ccc(B(O)O)cc3)N(Nc3ccc([N+](=O)[O-])cc3)C2C(=O)N1c1ccccc1 (stereo not given) | 0.76 | 0.627 | 0.642 | 0.98 (inactive) | 1.11 | 1.19 | 0.415 | 0.998 | -0.0757 | 0.0102
Oc1ccc2cc[n+](Cc3cccc(OC(F)(F)F)c3)cc2c1 | 1.36 | -0.319 | -0.576 | 0.609 (inactive) | 0.837 | -0.477 | 1.2 | 1.24 | 0.732 | 0.826
CC(C)C(=C=CC[C@H](O)c1ccccc1OCCO)CCO | 0.0112 | 0.292 | -0.0417 | 0.232 (inactive) | 0.0544 | -0.144 | -0.585 | -0.449 | -0.679 | 0.913
C=C(CCCC)C(=O)CC[C@@H](OC(=O)c1ccccc1-c1ccccc1C(=O)O)c1ccc(CO)o1 | 0.628 | -0.0075 | -0.301 | 0.716 (inactive) | 1.22 | 1.1 | -0.183 | 0.818 | 1.03 | 1.01
C[C@H]1C2[C@H](Cc3ccccc3)NC(=O)[C@]23C(=O)N[C@H](Cc2ccccc2)C(=O)N[C@H](Cc2ccccc2)C(=O)NC/C=C/CCC/C=C/C3[C@@H]2O[C@]12C (stereo not given in full) | 1.17 | -0.319 | -0.327 | -0.549 (inactive) | 0.398 | 0.309 | 0.17 | 1.4 | 0.54 | 0.645
COCCOC(=O)N1C(=O)[C@@]2(c3ccccc31)[C@H](C(=O)N1CCCCCCC1)[C@H]1C(=O)O[C@H](c3ccccc3)[C@H](c3ccccc3)N1[C@@H]2c1ccccc1OCCO | 1.72 | 2.76 | 1.66 | -0.0563 (inactive) | 1.09 | 1.29 | 1 | 1.52 | 1.5 | 2.02
CCCC[C@H]1C[C@@H]1[C@@H]1N(P(=O)(c2ccccc2)c2ccccc2)[C@](CO)(c2ccccc2)CC12CC2 | 1.09 | 0.639 | 1.01 | -4.35 (inactive) | 0.104 | -0.571 | -0.395 | -0.177 | -1.47 | 0.846
CCCNC(=O)[C@@]1(C)c2ccccc2C(=O)N(Cc2ccc(OC(F)(F)F)cc2)[C@H]1c1ccc(CO)cc1 | 1.57 | 0.0743 | 0.666 | -0.129 (inactive) | 0.0672 | 0.0816 | -1.02 | -0.401 | -0.977 | 0.427
NC(=O)NCC#Cc1ccc2c(c1)[C@]1(C(=O)N2)[C@H](c2ccc(O)cc2)N2[C@H](c3ccccc3)[C@H](c3ccccc3)OC(=O)[C@H]2[C@@H]1C(=O)N1CCN(c2ncccn2)CC1 | 0.681 | 0.337 | 0.372 | -0.0492 (inactive) | 0.602 | -0.398 | -0.232 | -0.483 | -0.122 | 0.862
COCCCNC(=O)[C@]1(Cc2ccccc2N=[N+]=[N-])N=C(c2ccc(OCCCO)cc2)O[C@@H]1c1ccccc1CN=[N+]=[N-] | 1.09 | 1.2 | 1.01 | -0.4 (inactive) | 1.26 | 0.644 | 0.504 | 0.912 | 0.318 | 0.928
Cc1c(NC(=O)/C(C#N)=C/C=C/c2ccccc2)c(=O)n(-c2ccccc2)n1C | 0.504 | -0.0814 | -0.366 | 0.777 (inactive) | -0.0134 | 0.234 | 0.513 | 0.573 | 0.425 | 0.772
O=C1O[C@H](c2ccccc2)[C@H](c2ccccc2)N2[C@H]1[C@@H](C(=O)NC[C@H](O)c1ccccc1)[C@]1(C(=O)Nc3ccc(C#CC4=CCCCC4)cc31)[C@H]2c1ccc(O)cc1 | 1.29 | 0.137 | 0.176 | -2.1 (inactive) | 1.3 | 1.29 | 0.57 | 1.33 | 0.542 | -0.201
COC(=O)[C@@]1(Cc2ccc(OC)cc2)[C@H]2c3cc(C(=O)N(C)C)n(CCSCCO)c3C[C@H]2CN1C(=O)c1ccccc1 | 0.403 | 1.14 | 1.16 | -2.69 (inactive) | 0.448 | 0.528 | -0.263 | 0.413 | -0.796 | 0.737
COCCn1c(C(=O)N(C)C)cc2c1C[C@H]1CN(C(=O)c3ccccc3)[C@@](Cc3ccc(F)cc3)(C(=O)OC)[C@@H]21 | 0.205 | 1.15 | 0.843 | -1.12 (inactive) | 0.61 | 0.397 | -0.0331 | 0.126 | -0.567 | 0.692
O=C1OCC=C[C@H]2OC34C=CCN(c5ccc6ccccc6c5)C(=O)[C@H]3N(CCO)C(=O)[C@@H]4[C@@H]12 (stereo not given in full) | 1.07 | 0.134 | 0.947 | -0.461 (inactive) | -0.455 | -0.657 | -1.49 | -1.33 | -2.42 | 0.589
C=CCN1C(=O)[C@@]2(O[C@@H](CCO)[C@H]([Si](C)(C)c3ccc(OC)cc3)[C@H]2C)c2cc(NC(C)=O)ccc21 | 0.463 | -0.155 | -0.255 | -1.17 (inactive) | 1.08 | 1.16 | 0.363 | 1.44 | 1.29 | 0.314
COc1ccc([Si](C)(C)[C@@H]2[C@@H](CCO)O[C@]3(C(=O)N(Cc4ccc(N5C(=O)c6cccc7cccc5c67)cc4)c4ccccc43)[C@H]2C)cc1 | 1.03 | 0.0129 | 0.598 | -1.11 (inactive) | -0.66 | -0.445 | -1.13 | -0.66 | -0.674 | -0.194
